The record followed here is PubChem BioAssay (NCATS).

Inconclusive results are not listed. Entries that show only a call come without a potency. Active and inactive are the calls of the source. Calls follow the shape of the dose curve; as a rule, active = well fitted inhibition curve with a large enough effect; inconclusive = small, poorly fitted or top-dose-only effect; inactive = flat fitted curve, though single readings scatter.

The test system of the test is C2A. The test is described as follows: qHTS profiling for inhibitors of Plasmodium falciparum proliferation (AID 504749). Also: nearly all actives have a fitted effect of over 60% in size. To be noted: P. falciparum in erythrocytes, SYBR Green DNA, 72 h; series mostly up to 28.7 µM. Summed up: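 Three-day growth assay of blood-stage parasites in erythrocytes (0.3% parasitemia, 2.5% hematocrit) at 37 C, 5% CO2, quantified by SYBR Green DNA staining after overnight detergent lysis.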
For the molecule `CCN(CC)C(=O)c1cccnc1`, the Potency entry was “inactive”. To `CNC(=O)C[C@@H](N)C(=O)N[C@@H](C(=O)N[C@@H]1C(=O)N2[C@@H]1SC(C)(C)[C@@H]2C(=O)O)c1ccc(O)cc1` belongs “inactive”. To `CCCCCCCCCCCCCCCCCC(=O)OCC(C)O` (centres undefined) belongs “inactive”. To `NC(=S)NS(=O)(=O)c1ccc(N)cc1` belongs “inactive”; to `N=C(N)n1cccn1`, “inactive”.

On to `Nc1ncnc2c1ncn2CCOCP(=O)(O)O`, for which the Potency result is “inactive”.

As for `CCC(C(=O)NC(N)=O)c1ccccc1` (centres undefined), the Potency result was “inactive”. As for `CC(C)CCC[C@@H](C)[C@H]1CC[C@H]2[C@@H]3CC=C4C[C@@H](O)CC[C@]4(C)[C@H]3CC[C@]12C`, the Potency result was “inactive”.

For `CC1=CCC2CC1C2(C)C` (centres undefined), the Potency entry was “inactive”. The entry for `NC(N)=O` is “inactive”; for `Cc1ncc(C[n+]2csc(CCOP(=O)(O)OP(=O)(O)O)c2C)c(N)n1` it is “inactive”; for `Nc1nc(=O)n([C@@H]2CS[C@H](CO)O2)cc1F` it is “inactive”.

Consider `CCOC(=O)[C@@H](N)CS`, for which the Potency result was “inactive”. Regarding `OCC(O)CO`, the Potency entry is “inactive”. The entry for `O=C1c2ccccc2C(=O)C1c1ccc(F)cc1` is “inactive”. To `O=C(O)COc1ccccc1/C=N/NC(=O)c1ccncc1` belongs “inactive”; to `Cc1cccc(C)c1NC(=O)C1CCCCN1C` (centres undefined), “inactive”; to `CCC(C)[C@@H](N)C(=O)O` (some centres undefined), “inactive”.

Consider `CC(C)(Oc1ccc(C2CCCc3ccccc32)cc1)C(=O)O` (centres undefined), for which the Potency entry was “inactive”. Take `CC(CC=O)CCCC(C)(C)O` (centres undefined): the Potency entry was “inactive”.

For the molecule `S=C1SCN(Cc2ccccc2)CN1Cc1ccccc1`, the Potency result was “inactive”. Turning to `CC(C)Cc1ccc([C@@H](C)C(=O)NS(C)(=O)=O)cc1`, the Potency result was “inactive”.

Turning to `COc1cc2c(cc1OC)[C@@H](Cc1cc(OC)c(OC)c(OC)c1)[N+](C)(CCCOC(=O)CC/C=C/CCC(=O)OCCC[N+]1(C)CCc3cc(OC)c(OC)cc3[C@H]1Cc1cc(OC)c(OC)c(OC)c1)CC2` (some centres undefined), the Potency result was “inactive”.

As to `COC(=O)CCC[N+](C)(C)C`, the Potency result was “inactive”. As for `[O]=[Bi][O][Bi]=[O]`, the Potency entry was “inactive”. `C[C@]12CC[C@@H]3c4ccc(OC(=O)c5ccccc5)cc4CC[C@H]3[C@@H]1CC[C@@H]2O`: the Potency result is “inactive”. The entry for `Cc1ccc(C(C)(C)c2ccc(C)cc2)cc1` is “inactive”; for `FC(F)OC(Cl)C(F)(F)F` (centres undefined) it is “inactive”.

As to `CC(CCc1ccc(O)cc1)NCC(O)c1ccc(O)cc1` (centres undefined), the Potency result was “inactive”. To `CC1=C(/C=C/C(C)=C/C=C/C(C)=C/C(=O)Oc2c(C)c(C)c3c(c2C)CC[C@@](C)(CCC[C@H](C)CCC[C@H](C)CCCC(C)C)O3)C(C)(C)CCC1` belongs “inactive”. To `O=P(O)(O)OP(=O)(O)OP(=O)(O)O` belongs “inactive”; to `CO/N=C(\C(=O)N[C@@H]1C(=O)N2C(C(=O)[O-])=C(C[n+]3cccc4c3CCC4)CS[C@H]12)c1csc(N)n1`, “inactive”. The entry for `CCCCCCCCCCCC(=O)OCC(O)CO` (centres undefined) is “inactive”. In the case of `CS(=O)(=O)OCC(O)C(O)COS(C)(=O)=O` (centres undefined), the Potency result was “inactive”.

Regarding `CC1=CC(=O)NS(=O)(=O)O1`, the Potency result was “inactive”. To `O=C(O)CCCC/C=C(\c1ccccc1)c1cccnc1` belongs “inactive”. To `CCN(CC)C(=S)S` belongs “inactive”. To `C[Se]CC[C@H](N)C(=O)O` belongs “inactive”.

Regarding `CC(C)[C@H](N)C(=O)OCC(CO)OCn1cnc2c(=O)[nH]c(N)nc21` (some centres undefined), the Potency result is “inactive”.
